# Reference: ChEMBL document CHEMBL3988442, “University of Dundee, Small-Polar-MMV Screening Library” (2021)
# Hit rate of the full screen: of about 48,000 compounds, about 13,000 (27%) showed an effect of 50% or more. The list shows a part of the results.
# Tested on: Wolbachia pipientis
# Experiment: Anti-Wolbachia Cell-Based Screen
# Type: functional
# Design: scale not given: in the data most compounds retested in dose-response had high values
# Conditions: 5 µM
row,Compound,Percent Effect
1,c1cc(CCN2CCCC2CN2CCCC2)ccn1 (configuration not stated),17.12%
2,Cl.O=C(NCCn1nc(C2CCNC2)c2cccnc21)C1CCC1 (configuration not stated),119.3%
3,O=C(CCc1ccccc1)N1CCCCC1C1OCCO1 (configuration not stated),-4.281%
4,O=S(=O)(C1CC1)N1CCO[C@H]2[C@H](OCC3CCCC3)CC[C@@H]21,-8.752%
5,COCCN(C(=O)c1cc(C)no1)c1ccc(C#N)cc1,-3.36%
6,CNC(=O)CSc1nc2c(cnn2Cc2ccc(F)cc2)c(=O)[nH]1,-13.84%
7,Cc1ccc2c(n1)N(CCn1cccn1)CCN(C(=O)NC(C)C)C2,112.2%
8,COCCN1CCC(CN(C)c2nc3c(s2)c(C)nn3C)CC1,20.85%
9,CCCc1nc(CN(CC)C(=O)c2ccc(OC)c(OC)c2)no1,-5.69%
10,COc1cccc(C(CO)NC(=O)Cc2cccc(C)c2)c1 (configuration not stated),-8.321%
11,CC(O)CN(Cc1cccc(C(N)=O)c1)c1ccccc1 (configuration not stated),-3.401%
12,COc1ccc(-n2cnnc2CC2CCNCC2)cc1,-7.776%
13,CC(=O)N1CCN(C2CCc3ccccc32)CC1 (configuration not stated),10.52%
14,Cc1cc(C)n(C2CN(CC(O)c3ccc4c(c3)OCO4)C2)n1 (configuration not stated),-2.648%
15,O=C(O)c1cccc(CC2CCN(c3ncccn3)CC2)c1,-1.664%
16,O=C1NCCN(C(=O)c2cn3ccsc3n2)C1c1cccc(F)c1 (configuration not stated),-4.51%
17,Cc1nc(CN(Cc2cccs2)C2CCS(=O)(=O)C2)oc1C (configuration not stated),-2.391%
18,Cc1ccc(C(=O)NCc2cccnc2N(C)C)s1,92.24%
19,Cc1ncsc1COC(=O)c1cccc2c1OCCO2,128%
20,CN1CC(C(=O)NC(C)(C)CNC(=O)OC(C)(C)C)CC1=O (configuration not stated),-3.275%
21,CCOCC1c2c(cnn2C)CCN1C(=O)c1cc(C)on1.O=C(O)C(F)(F)F (configuration not stated),118%

row,Compound,Percent Effect
1,NC(=O)C1CCN(CCc2ccc(NCc3cccnc3)cc2)CC1,-10.11%
2,COc1ccc2nc(O)c(CN(C)Cc3ncc[nH]3)cc2c1,-3.339%
3,CO[C@@H]1CC[C@H]2[C@H]1OCCN2S(=O)(=O)c1cn(C)cn1,-3.329%
4,Cc1ccc(OC2(C(=O)O)CCN(C(=O)c3cccc(F)c3)CC2)cn1,1.243%
5,CCc1nnc2n1CCN(C(=O)c1cnc(C3CC3)s1)C2,-2.147%
6,O=C(c1coc(COc2cccc3cnccc23)n1)N1CCCCCC1,5.374%
7,Cc1ncsc1C(=O)N1CCC(O)(CN2CCc3ccccc3C2)C1 (configuration not stated),69.3%
8,CCS(=O)(=O)NCC1Cn2nnc(-c3cccc(C)c3)c2CO1 (configuration not stated),-10.41%
9,CC(C)C(=O)Nc1ccc(Sc2nncn2C)c(Cl)c1,7.85%
10,CC(O)CN1CCN(C(=O)c2ccc(N(C)C)nn2)CC1 (configuration not stated),2.216%
11,CN(C)S(=O)(=O)N1C[C@H]2CCC[C@@]2(COc2cccnc2)C1.O=C(O)C(F)(F)F,5.762%
12,CN(C)c1ccccc1C(=O)N1CCCC(c2cccc(C(=O)O)c2)C1 (configuration not stated),94.85%
13,Cn1cccc1C(=O)COc1ccc(S(N)(=O)=O)cc1,87.78%
14,CN(C)CC1(O)CCN(C(=O)Cc2ccc3c(c2)CCCC3)C1 (configuration not stated),97.61%
15,CCC1CCCN(C(=O)Cc2csc(-c3ncccn3)n2)C1 (configuration not stated),-10.41%
16,Cc1cc(CN(C)C(=O)c2ccc(F)cc2F)no1,11.87%
17,COCC(=O)N1CCCCC1c1nc(C)c2c(n1)N(CC1CC1)C(=O)C2 (configuration not stated),105.7%
18,CC(C)(C)c1noc(OCC(=O)NCC(F)(F)F)n1,4.463%
19,CN(c1ccncn1)C1CC2(CCN(C(=O)c3ccsc3)C2)C1 (configuration not stated),9.271%
20,CCn1nccc1C(=O)NC(Cn1cccn1)C(C)(C)C (configuration not stated),98.31%
21,CCCc1noc(CCC(=O)N2CCCC2Cn2cc(C)cn2)n1 (configuration not stated),127.2%

row,Compound,Percent Effect
1,CCCN1CCC(Nc2cc(-c3ccccc3)ccc2OC)CC1,9.804%
2,CCN(CC)CCC(=O)N1CCc2c(nc(N(C)C)nc2N(C)C)C1,-0.6304%
3,CC(C)Cn1cncc1Cn1cccc(C(F)(F)F)c1=O,13.38%
4,CC(NC1CCN(CCS(C)(=O)=O)CC1)c1ccc(Cl)cc1 (configuration not stated),-9.034%
5,COc1cccc(S(=O)(=O)CCN2CCCCC2)c1,0.4821%
6,Cc1cc2n(n1)CC(CNC1CCN(Cc3ccncc3)CC1)CN2 (configuration not stated),3.296%
7,COCc1nc2cc(NCc3ccc(C)o3)ccc2o1,-0.6949%
8,COCCC1(CNC(=O)NCC2CN(C)CCN2C)CCC1 (configuration not stated),-22.96%
9,COc1ccc2c(c1)CCCN2C(=O)CN1CCOC(C)C1 (configuration not stated),-7.941%
10,O=C(O)C(F)(F)F.O=C(c1cnccn1)N1CC[C@@H]2CO[C@@H](CN3CCCC3)[C@@H]2C1,-10.73%
11,CCSC1(CNc2ncc(Br)cn2)CCOCC1,-0.7161%
12,COc1cc(CNC(=O)Nc2nnc(C(C)C)s2)ccn1,139%
13,CCOC(=O)[C@]12CCCN(Cc3ccsc3)C[C@H]1CN(CCOC)C2.O=C(O)C(F)(F)F.O=C(O)C(F)(F)F,-11.63%
14,CC(C)Sc1ncccc1C(=O)NCc1ccc(O)cc1,102.9%
15,CC(C)N1CCC(C(=O)N2CCC(C(O)c3nccn3C)CC2)CC1 (configuration not stated),119.5%
16,CCCNC(=O)c1cc2c([nH]c1=O)CC(c1cccs1)CC2=O (configuration not stated),1.208%
17,Cc1[nH]ncc1CCCNC(=O)N1CCOC(C)C1 (configuration not stated),-4.876%
18,CNC(=O)CSc1cnn(CC(=O)Nc2cccc(Cl)c2C)c(=O)c1Cl,-42.51%
19,Cc1nc(C2CCCN(C(=O)c3ccoc3)C2)no1 (configuration not stated),101.5%
20,CC(=O)N1CC(=O)N(c2ccsc2)CC12CCN(Cc1ccccn1)C2.O=C(O)C(F)(F)F (configuration not stated),-6.842%
